Test results taken from PubChem BioAssay.
Activity calls are given as the source filed them.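 The calls were made as follows, unless noted: active = inhibition at or above 50% at 10 µM; inactive = inhibition below 50%.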

How the values were obtained:
[1] = inhibitors of TNFa-induced NFkB p65 translocation, primary screen, imaging, HUVEC, MLSMR starter and 10KST1 sets (AID 438;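 active = inhibition above 20% together with a positive visual image hit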;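 also: compound added about 3h40 before a 20 min TNFalpha stimulation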;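 as to inhibition: signal is the nuclear over cytoplasmic p65 intensity ratio per well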); conditions: HUVEC TNFa-induced p65 nuclear translocation; cell count: measured here: nuclei count (cytotoxicity indicator), at 2.08 µM; inhibition: at 2 µM, stronger effect = higher value, 0% TNFa-plus-vehicle, 100% no-TNFa wells
[2] = inhibitors of mutant huntingtin aggregation, primary screen, imaging, exon1htt(103Q)mCFP cells, high-content imaging (AID 483;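 active = visual image review flags a hit and inhibition of aggregation exceeds 20%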;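 also: compound exposure lasted 3 days before fixation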;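 as to nuclei count: percent of the per-plate median nuclei count of sample wells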); conditions: exon1htt(103Q)mCFP cell line, aggregate imaging, at 2 µM; inhibition of aggregation: stronger effect = higher value; nuclei count: measured here: cell count, toxicity
[3] = inhibitors of E-selectin induction by TNFa, primary screen, imaging, HUVEC, immunofluorescence, MLSMR starter and 10KST1 sets (AID 487;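 active = visually confirmed hit in the image check and inhibition above 20%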;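 as to inhibition: signal is fraction of cell area covered by stained E-selectin grains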;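 as to nuclei count: 100% = median nuclei count of all wells on the same plate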); conditions: HUVEC TNFalpha-induced E-selectin immunofluorescence imaging, at 2 µM; inhibition: stronger effect = higher value; nuclei count: measured here: cell number, toxicity
[4] = molecular target: Voltage-gated potassium channel subunit beta-2 (Rattus norvegicus) (UniProt P62483); experiment: KvBeta enzyme negative modulators, primary screen, biochemical, NADPH fluorescence (AID 622;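 active = fluorescence slope higher than the sample average by over 3 SD, cut at about -0.22 in these data, passing the limit was not always enough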;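 also: slope of raw intensity against log time taken from 70 to 1610 s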); conditions: recombinant KvBeta, 4-cyanobenzaldehyde reduction, at 10 µM, stronger effect = higher value
[5] = molecular target: Voltage-gated potassium channel subunit beta-2 (Rattus norvegicus) (UniProt P62483); experiment: KvBeta positive modulators, primary screen, biochemical, NADPH fluorescence (AID 623;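 active = NADPH fluorescence slope more negative than the mean of all samples by about 3 SD, 99.7% confidence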;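 also: fluorescence intensity change per second fitted from 20 to 320 s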); conditions: Recombinant KvBeta, NADPH fluorescence decrease slope, 10 min; at 10 µM; stronger effect = lower value
[6] = molecular target: Alpha-2C adrenergic receptor (Homo sapiens) (UniProt P18825); experiment: modulators of alpha2C/GIRK thallium flux, primary screen, cell-based, HEK293 alpha2C/GIRK1/2 (AID 624;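 active = fluorescence slope after compound addition differing from the mean of all screened samples at 99.7% confidence, in either direction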;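 also: slope of fluorescence ratio to pre-addition baseline per second over 15 to 24 s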); conditions: thallium flux BTC fluorescence, at 10 µM, actives lie on both sides
[7] = inhibitors of Sendai virus-induced IRF3 signaling, primary screen, TLR/RLR signaling modifier project, cell-based, Sendai virus stimulus, luciferase, 10K MLSCN set (AID 602276); conditions: HEK293 RL24 IRF3 luciferase reporter, at 10 µM, stronger effect = higher value;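 also: firefly luciferase from ISG56 promoter only with Renilla not read in this screen; 0% = Sendai virus plus DMSO and 100% = medium plus DMSO without virus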
[8] = inhibitors of poly I:C-induced TLR3 signaling, primary screen, cell-based, poly I:C stimulus, luciferase, 10K MLSCN set (AID 602277;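 active = inhibition of the reporter signal at or above 50%; inactive = inhibition below 50%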); conditions: HEK293-TLR3 RL24 IRF3 luciferase reporter, at 10 µM, stronger effect = higher value

Chain of Alpha-2C adrenergic receptor (Homo sapiens) (P18825 whole entry, looked up): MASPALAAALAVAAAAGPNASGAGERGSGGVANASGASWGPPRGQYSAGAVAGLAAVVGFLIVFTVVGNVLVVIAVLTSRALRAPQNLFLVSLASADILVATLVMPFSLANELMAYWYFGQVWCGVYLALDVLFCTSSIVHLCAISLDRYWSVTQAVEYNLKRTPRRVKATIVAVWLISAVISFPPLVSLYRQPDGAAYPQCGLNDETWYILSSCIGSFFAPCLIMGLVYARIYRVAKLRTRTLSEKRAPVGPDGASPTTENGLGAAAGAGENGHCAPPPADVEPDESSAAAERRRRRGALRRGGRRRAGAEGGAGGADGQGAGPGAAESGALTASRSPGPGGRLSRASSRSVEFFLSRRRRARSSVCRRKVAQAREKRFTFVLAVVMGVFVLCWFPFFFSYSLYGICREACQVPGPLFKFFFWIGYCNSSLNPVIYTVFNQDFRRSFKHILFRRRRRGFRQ
Chain of Voltage-gated potassium channel subunit beta-2 (Rattus norvegicus) (P62483 whole entry, looked up): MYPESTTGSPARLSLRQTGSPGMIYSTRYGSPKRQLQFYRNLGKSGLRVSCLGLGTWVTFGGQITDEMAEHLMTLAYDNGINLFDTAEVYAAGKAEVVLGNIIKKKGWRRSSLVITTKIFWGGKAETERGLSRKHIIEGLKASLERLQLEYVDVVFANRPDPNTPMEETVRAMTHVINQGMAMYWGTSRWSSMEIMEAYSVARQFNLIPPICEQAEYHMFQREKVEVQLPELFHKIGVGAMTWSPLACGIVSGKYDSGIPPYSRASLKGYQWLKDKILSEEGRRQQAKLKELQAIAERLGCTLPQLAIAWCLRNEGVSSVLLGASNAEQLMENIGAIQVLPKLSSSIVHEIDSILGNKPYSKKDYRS

| SMILES | cell count [1] | inhibition [1] | inhibition of aggregation [2] | nuclei count [2] | inhibition [3] | nuclei count [3] | fluorescence slope [4] | NADPH fluorescence slope [5] | slope [6] | inhibition [7] | inhibition [8] |
| --- | --- | --- | --- | --- | --- | --- | --- | --- | --- | --- | --- |
| O=C(CCc1ccc(S(=O)(=O)N2CCOCC2)cc1)NCCc1ccccn1 | 709 | 3.1% (inactive) | -8% (inactive) | 104% | -158% (inactive) | 144% | -0.568 (inactive) | 1.5e-05 (inactive) | 0.00601 (inactive) | -4.86% (inactive) | 1.41% (inactive) |
| CC(CCc1ccccc1)NC(=O)c1ccc(Br)o1 (stereo not drawn) | 570 | -7.8% (inactive) | 2.5% (inactive) | 83.4% | -78.2% (inactive) | 95.1% | -0.449 (inactive) | -3.4e-05 (inactive) | 0.00563 (inactive) | 7.34% (inactive) | 9.03% (inactive) |
| S=C(NCC1CCCO1)n1nnc2ccccc21 (stereo not drawn) | 718 | -5.9% (inactive) | -2.9% (inactive) | 94.6% | 52% (inactive) | 92.8% | -0.399 (inactive) | 4.6e-05 (inactive) | 0.00794 (inactive) | 12.9% (inactive) | 13.5% (inactive) |
| COc1ccc(CNC(=O)c2ccc(CN3CCOCC3)cc2)cc1 | 645 | -7.8% (inactive) | -5.7% (inactive) | 103% | 7.3% (inactive) | 147% | -0.472 (inactive) | -2.6e-05 (inactive) | 0.00567 (inactive) | 7.5% (inactive) | -5.55% (inactive) |
| CC(=O)Nc1sc2c(c1C#N)CCCCC2 | 349 | 0.8% (inactive) | 12.1% (inactive) | 78.3% | -76.6% (inactive) | 115% | -0.396 (inactive) | -5.5e-05 (inactive) | 0.00723 (inactive) | -1.89% (inactive) | -4.1% (inactive) |
| O=C(c1cnc2n(c1=O)CCS2)N(C1CCCCC1)C1CCCCC1 | 649 | -6.9% (inactive) | 6.9% (inactive) | 97.5% | -47.3% (inactive) | 122% | -0.42 (inactive) | -4.8e-05 (inactive) | 0.00465 (inactive) | 11% (inactive) | 39.3% (inactive) |
| COC1CCCCC1NS(=O)(=O)c1ccccc1 (stereo not drawn) | 317 | 1.4% (inactive) | 12.2% (inactive) | 113% | 19.4% (inactive) | 114% | -0.312 (inactive) | -3.1e-06 (inactive) | 0.00597 (inactive) | 11.1% (inactive) | 27.4% (inactive) |
| Cc1ccc2cc(C(c3nnnn3CC3CCCO3)N3CCc4ccccc4C3)c(=O)[nH]c2c1 (stereo not drawn) | 691 | -6.9% (inactive) | 0.5% (inactive) | 78.6% | -102% (inactive) | 120% | -0.523 (inactive) | -3.7e-05 (inactive) | 0.00473 (inactive) | 14% (inactive) | 29.9% (inactive) |
| O=C(NCc1ccccc1)C1CCN(S(=O)(=O)N2CCCCCC2)CC1 | 639 | 0% (inactive) | -6.3% (inactive) | 106% | -19.7% (inactive) | 112% | -0.473 (inactive) | 5.6e-05 (inactive) | 0.00906 (inactive) | -9.73% (inactive) | -4.63% (inactive) |
| CCOC(=O)c1oc2c(CN3CCN(C)CC3)c(O)ccc2c(=O)c1-c1ccccc1OC | 463 | 2.1% (inactive) | -44.9% (inactive) | 86.2% | -59% (inactive) | 103% | -0.61 (inactive) | 8.1e-06 (inactive) | 0.00673 (inactive) | 9.7% (inactive) | 20.2% (inactive) |
| COc1cc(NC(=O)c2nccnc2C(=O)O)cc(OC)c1 | 856 | 1.2% (inactive) | -12.8% (inactive) | 81.8% | -30.5% (inactive) | 117% | -0.554 (inactive) | -2e-05 (inactive) | 0.00607 (inactive) | -3.73% (inactive) | 6.75% (inactive) |
| CCOC(=O)C1C(=O)N(C(=O)c2ccc(OC)cc2)CC1c1ccccc1 (stereo not drawn) | 423 | -7.6% (inactive) | -7.4% (inactive) | 99% | -39.2% (inactive) | 128% | -0.384 (inactive) | -0.000151 (inactive) | 0.00629 (inactive) | 12.3% (inactive) | 22.3% (inactive) |
| COc1ccc(CNC(=O)CCc2nc(-c3ccccc3F)no2)c(OC)c1 | 354 | 1.7% (inactive) | 19.9% (inactive) | 98% | 37.2% (inactive) | 86.3% | -0.378 (inactive) | -2e-05 (inactive) | 0.00384 (inactive) | 8.05% (inactive) | 0.538% (inactive) |
| CCNc1ccc2c(Cl)cc(=O)oc2c1 | 356 | -2.5% (inactive) | 25.1% (inactive) | 72.6% | -6.6% (inactive) | 98.3% | -0.255 (inactive) | -3e-05 (inactive) | 0.00496 (inactive) | 4.11% (inactive) | -1.88% (inactive) |
| COc1cccc(C2CC(c3ccc(C)cc3)Nc3nc(N)nn32)c1 (stereo not drawn) | 538 | 2.3% (inactive) | 23.1% (inactive) | 102% | 28% (inactive) | 101% | -0.564 (inactive) | 4e-05 (inactive) | 0.0074 (inactive) | -7.82% (inactive) | 16.6% (inactive) |
| Cc1ccc(S(=O)(=O)N2CCC(C(=O)N3CCN(Cc4ccccc4)CC3)CC2)cc1 | 659 | -14% (inactive) | 19% (inactive) | 110% | -40.7% (inactive) | 106% | -0.518 (inactive) | -1.5e-05 (inactive) | 0.0064 (inactive) | 8.56% (inactive) | 16.4% (inactive) |
| Cc1cccc(N(CC(=O)Nc2ccc(CC#N)cc2)S(C)(=O)=O)c1 | 487 | -15.7% (inactive) | -17.9% (inactive) | 106% | -87.9% (inactive) | 109% | -0.483 (inactive) | -2.6e-05 (inactive) | 0.00518 (inactive) | 16.7% (inactive) | 28.7% (inactive) |
| CCCCn1nnnc1NCc1cccs1 | 412 | 2.9% (inactive) | 0.4% (inactive) | 105% | -66.2% (inactive) | 119% | -0.52 (inactive) | -1.2e-05 (inactive) | 0.00631 (inactive) | 4.2% (inactive) | -0.68% (inactive) |
| CCOC(=O)c1cccc(NC(=O)C2CCN(S(=O)(=O)c3cccs3)CC2)c1 | 369 | -5.7% (inactive) | 3.6% (inactive) | 90.7% | -45.4% (inactive) | 128% | -0.634 (inactive) | -3.5e-05 (inactive) | 0.00624 (inactive) | 3.96% (inactive) | 5.8% (inactive) |
| CC1CCC(NC(=O)C2CCN(c3cnccn3)CC2)CC1 (stereo not drawn) | 579 | -52% (inactive) | -0.6% (inactive) | 102% | -108% (inactive) | 116% | -0.575 (inactive) | -6.7e-05 (inactive) | 0.00693 (inactive) | -0.638% (inactive) | -2.17% (inactive) |
| COc1ccc(-n2c(N)c(C(=O)NCc3ccco3)c3nc4ccccc4nc32)c(OC)c1 | 737 | -6% (inactive) | -0.1% (inactive) | 97.9% | 27.3% (inactive) | 102% | -0.246 (inactive) | -4.5e-06 (inactive) | 0.00521 (inactive) | 6.27% (inactive) | 7.88% (inactive) |
| CCN1CCN(C(=O)c2cc3c(=O)n(C)c4ccccc4c3n2C)CC1 | 601 | 20.7% (inactive) | -10.2% (inactive) | 102% | -89.4% (inactive) | 126% | -0.583 (inactive) | -1.9e-05 (inactive) | 0.00682 (inactive) | 2.73% (inactive) | 32.2% (inactive) |
| Cc1ccc(-n2c(SCC3CCCCO3)nnc2-c2ccco2)cc1 (stereo not drawn) | 573 | 0.5% (inactive) | 7.5% (inactive) | 86.9% | -17.5% (inactive) | 102% | -0.413 (inactive) | -4.4e-05 (inactive) | 0.00422 (inactive) | 20.5% (inactive) | 25.2% (inactive) |
| Cc1onc(-c2ccccc2)c1C(=O)N1CCOCC1 | 619 | -3.5% (inactive) | -7.5% (inactive) | 113% | -39.2% (inactive) | 106% | -0.327 (inactive) | 7.5e-06 (inactive) | 0.00368 (inactive) | 12.5% (inactive) | 20.9% (inactive) |
| Cc1cccc(-n2ncc3c(N)ncnc32)c1 | 622 | 9.1% (inactive) | -51.6% (inactive) | 6% | -12.6% (inactive) | 110% | -0.596 (inactive) | -2.7e-05 (inactive) | 0.0039 (inactive) | -20.5% (inactive) | -80.6% (inactive) |
| CCOC(=O)c1cc2ccc(OC)c(OC)c2c(=O)s1 | 452 | 4.9% (inactive) | -3.4% (inactive) | 102% | 36.3% (inactive) | 108% | -0.396 (inactive) | -2.4e-05 (inactive) | 0.00363 (inactive) | -11.9% (inactive) | -12.5% (inactive) |
| CC1CN(c2nc3ccccc3nc2C(C#N)C(=O)OC2CCCCC2)CC(C)O1 (stereo not drawn) | 382 | -6.2% (inactive) | -28.8% (inactive) | 116% | -12.3% (inactive) | 111% | -0.364 (inactive) | 2.4e-05 (inactive) | 0.0019 (active) | 15.1% (inactive) | 22.4% (inactive) |
| CN1CCN(c2nc(-c3ccncc3)nc3ccccc23)CC1 | 324 | -13.1% (inactive) | -19.7% (inactive) | 51.3% | -133% (inactive) | 120% | -0.41 (inactive) | -3.7e-05 (inactive) | 0.00562 (inactive) | 11.9% (inactive) | 15.9% (inactive) |
